Experimental data: PubChem BioAssay
Potency and affinity values are given separately. Inconclusive results are not listed. Active and inactive are the calls of the source.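 Rule for the calls, unless noted: active = fitted dose curve reaches 40% lysis signal rise at or below the highest valid concentration tested for that sample; inconclusive = flat fit between 30% and 70%, or poor curve fit; inactive = signal falls, stays flat within 30%, or no crossing.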

Experiment: fungal growth arrest, C. neoformans – Alamar Blue, cherry-picks, dose response (AID 686998;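 active = falling signal with fitted half-maximal potency no higher than twice the top valid tested dose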)
Conditions: Cryptococcus neoformans growth, 24 h; series mostly up to 35 µM; activity change, negative = inhibition: at the top concentration

Compound | activity change, negative = inhibition
O=C(CSc1ncnc2c1cnn2-c1ccc(Cl)cc1)NCc1ccc2c(c1)OCO2 | -36.4% (inactive)
CCCNC(=O)N1C[C@@H]2[C@H](c3ccccc31)[C@H](CO)N2Cc1ccc(OC)cc1 | -21.6% (inactive)
CN1C(=O)c2cc(NC(=O)NC3CCCC3)ccc2OC[C@H]2O[C@@H](CC(=O)NCC3CC3)CC[C@@H]21 | 13.5% [at 38 µM] (inactive)
COc1ccc(-n2cc(CNCCc3nc(C)cc(C)n3)c(-c3ccccc3Cl)n2)cc1 | -26% (inactive)
O=C1CCC(C(=O)Nc2ccc(Cl)cc2)N1 (stereo not drawn) | 23.2% (inactive)
C[C@@H]1CN([C@@H](C)CO)S(=O)(=O)c2ccc(C#Cc3ccc(F)cc3)cc2O[C@H]1CN(C)C(=O)NC1CCCC1 | 32.2% (inactive)
C[C@H](CO)N1C[C@H](C)[C@H](CN(C)Cc2cccnc2)Oc2ncc(C#CC3(O)CCCC3)cc2C1=O | -14.1% (inactive)
Cc1ccc(NC(=O)C2(C)CCN2C(=O)CC2CCCC2)cc1 (stereo not drawn) | 1.42% [at 50 µM] (inactive)
C[C@H](CO)N1C[C@H](C)[C@H](CN(C)S(=O)(=O)c2ccccc2)Oc2ccc(NS(=O)(=O)c3ccc(F)cc3)cc2C1=O | -13.5% (inactive)

Experiment: C. neoformans lysis by adenylate kinase leakage – AK release luminescence, cherry-picks, dose response (AID 687000);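 note: luminescent detection of adenylate kinase leaking from lysed yeast; 0% = median neutral control signal and 100% = double that signal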
Conditions: 4 h, 100% = twice the neutral-control signal; series mostly up to 15 µM; lysis activity: at the top concentration

Compound | lysis activity
C/C=C/c1cnc2c(c1)C(=O)N([C@H](C)CO)C[C@@H](C)[C@@H](CN(C)C(=O)C1CCCCC1)O2 | -4.36% (inactive)
COc1ccc(CNC(=O)C[C@H]2CC[C@H]3[C@@H](COc4ccc(NC(=O)C5CC5)cc4C(=O)N3C)O2)cc1 | -5.11% (inactive)
CC(=O)N1[C@@H]2c3ccc(-c4ccccc4)c(=O)n3C[C@H]1[C@H](CO)[C@H]2C(=O)Nc1ccccc1 | -9.53% (inactive)
CC(Sc1ncnc2c1cnn2-c1ccccc1)C(=O)Nc1ccc(N2CCOCC2)cc1 (stereo not drawn) | -10.5% (inactive)
COc1ccccc1C(=O)Nc1ccc2c(c1)C(=O)N(C)C[C@@H](OC)[C@H](C)CN(C)[C@@H](C)CO2 | 32.1% (inactive)
Cc1ccc(N(C(=O)C2CCC(=O)N2)C2(C(=O)NC3CCCCC3)CCCCC2)cc1 (stereo not drawn) | -4.55% (inactive)
CNC[C@@H]1OCCCC[C@H](C)Oc2ccc(NC(=O)NC(C)C)cc2C(=O)N([C@H](C)CO)C[C@H]1C | 4.49% (inactive)
COc1ccc(NC(=O)Nc2ccc3c(c2)C(=O)N([C@H](C)CO)C[C@@H](C)[C@H](CN(C)S(=O)(=O)c2ccc(Cl)cc2)OCCCC[C@@H](C)O3)cc1 | -9.52% (inactive)
Cc1noc(C)c1NC(=O)Nc1ccc2c(c1)C(=O)N([C@H](C)CO)C[C@H](C)[C@H](CN(C)CC1CCCCC1)O2 | 3.84% (inactive)
CO[C@H]1CC[C@@H]2CCOc3c(C#N)cccc3C(=O)N(C)C[C@H](OC)[C@@H](C)C(=O)N(C)C[C@@H]1O2 | 7.32% (inactive)
CC(C)NC(=O)Nc1ccc2c(c1)C(=O)N([C@H](C)CO)C[C@@H](C)[C@H](CN(C)C(=O)Nc1ccccc1)OCCCC[C@@H](C)O2 | 2.82% (inactive)
CCCNC(=O)N(C)C[C@H]1Oc2ncc(C#CC3CCCCC3)cc2C(=O)N([C@@H](C)CO)C[C@@H]1C | -13.9% (inactive)
C[C@@H]1CN([C@H](C)CO)C(=O)Cc2cc(NC(=O)CCCCCC(=O)Nc3ccccc3N)ccc2O[C@H]1CN(C)Cc1ccc2c(c1)OCO2 | 29.3% [at 13.5 µM] (inactive)
CC(C)NC(=O)N(C)C[C@@H]1OCCCC[C@@H](C)Oc2ccc(NC(=O)c3ccccc3)cc2C(=O)N([C@H](C)CO)C[C@H]1C | 25% (inactive)
Cc1noc(C)c1NC(=O)Nc1ccc2c(c1)C(=O)N(C)[C@H]1CC[C@H](CC(=O)N[C@H]3CCN(Cc4ccccc4)C3)O[C@H]1CO2 | 2.75% (inactive)
Cc1noc(C)c1S(=O)(=O)Nc1ccc2c(c1)CC(=O)N([C@@H](C)CO)C[C@@H](C)[C@@H](CN(C)S(=O)(=O)c1cccs1)O2 | -1.81% (inactive)
CO[C@@H]1CN(C)C(=O)c2cc(NS(=O)(=O)C3CCCCC3)ccc2OC[C@H](C)NC[C@@H]1C | -8.22% (inactive)
C/C=C/c1ccc([C@@H]2[C@@H](CO)N3CCCCN(C(=O)Nc4ccc(OC)cc4)C[C@H]23)cc1 | 1.76% (inactive)
C[C@@H]1CN([C@@H](C)CO)C(=O)c2cc(NC(=O)C3CCCCC3)ccc2O[C@@H](C)CCCCO[C@@H]1CN(C)C(=O)NC1CCCCC1 | -6.48% (inactive)
C[C@H](CO)N1C[C@H](C)[C@H](CN(C)Cc2cccc(C(F)(F)F)c2)OCc2cnnn2CCCC1=O | 18.3% (inactive)

Compound | lysis activity
COc1ccc(-c2cnc3c(c2)C(=O)N([C@@H](C)CO)C[C@@H](C)[C@@H](CN(C)S(C)(=O)=O)O3)cc1 | 3.57% (inactive)
CCC(=O)N(C)C[C@H]1Oc2cc(C#CC(C)(C)O)ccc2S(=O)(=O)N([C@@H](C)CO)C[C@@H]1C | -4.62% (inactive)
O=C(C[C@H]1C=C[C@H](NC(=O)Nc2cc(F)ccc2F)[C@@H](CO)O1)NCCCN1CCOCC1 | 11.3% (inactive)
C[C@@H]1CN([C@H](C)CO)C(=O)c2cc(C#CC(C)(C)O)cnc2O[C@@H]1CN(C)Cc1cncnc1 | -20.4% (inactive)
CCC(=O)N[C@H]1C=C[C@H](CC(=O)NCC2CCCCC2)O[C@@H]1CO | -13.8% (inactive)
O=C(C[C@H]1C[C@@H]2c3cc(NC(=O)c4cccnc4)ccc3O[C@@H]2[C@@H](CO)O1)NCCc1ccccc1 | -11.7% (inactive)
O=C(NC(=S)Nc1ccccc1)c1cc([N+](=O)[O-])ccc1N1CCOCC1 | -0.323% (inactive)
CC(C)NC(=O)Nc1ccc2c(c1)C(=O)N([C@@H](C)CO)C[C@@H](C)[C@@H](CN(C)C(=O)c1ccncc1)OCCCC[C@@H](C)O2 | 5.46% (inactive)
C[C@@H]1CN([C@@H](C)CO)C(=O)c2cc(NS(=O)(=O)c3ccccc3)ccc2O[C@H]1CN(C)C(=O)NC1CCCCC1 | 4.28% (inactive)
C[C@@H]1CN([C@H](C)CO)C(=O)c2cc(-c3ccc(F)cc3)cnc2O[C@H]1CN(C)CC1CCCCC1 | 11.5% (inactive)
O=C(CSc1ncnc2c1cnn2-c1ccc(Cl)cc1)NCc1ccc2c(c1)OCO2 | 4.33% (inactive)
CCCNC(=O)N1C[C@@H]2[C@H](c3ccccc31)[C@H](CO)N2Cc1ccc(OC)cc1 | 2.41% (inactive)
CN1C(=O)c2cc(NC(=O)NC3CCCC3)ccc2OC[C@H]2O[C@@H](CC(=O)NCC3CC3)CC[C@@H]21 | 3.02% [at 16 µM] (inactive)
COc1ccc(-n2cc(CNCCc3nc(C)cc(C)n3)c(-c3ccccc3Cl)n2)cc1 | -17% (inactive)
O=C1CCC(C(=O)Nc2ccc(Cl)cc2)N1 (stereo not drawn) | -4.3% (inactive)
C[C@@H]1CN([C@@H](C)CO)S(=O)(=O)c2ccc(C#Cc3ccc(F)cc3)cc2O[C@H]1CN(C)C(=O)NC1CCCC1 | -14.7% (inactive)
C[C@H](CO)N1C[C@H](C)[C@H](CN(C)Cc2cccnc2)Oc2ncc(C#CC3(O)CCCC3)cc2C1=O | -12.7% (inactive)
Cc1ccc(NC(=O)C2(C)CCN2C(=O)CC2CCCC2)cc1 (stereo not drawn) | -14.5% [at 23.5 µM] (inactive)
C[C@H](CO)N1C[C@H](C)[C@H](CN(C)S(=O)(=O)c2ccccc2)Oc2ccc(NS(=O)(=O)c3ccc(F)cc3)cc2C1=O | 9.92% (inactive)
